These results are taken from PubChem BioAssay AID652068 (The Scripps Research Institute Molecular Screening Center, 2013).

Out of some 4,300 compounds screened, about 4,000 (93%) were called active.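 Rule for the calls: active = inhibition above its plate's cutoff, the mean test-well inhibition plus 3 SD (cut at about 4.8% in these data); inactive = the rest.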 The set was probably picked from earlier hits. Only a sample is shown.

The nature of this assay: DNA CAG/GTC dye complex inhibitors – biochemical, fluorescence, TO-PRO-1 dye, d(CAG) DNA oligo, counter-screen for rCAG RNA repeat binder project (AID 652068).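 Note: 0% = DNA dye mix with DMSO and 100% = 100 µM mitoxantrone; hits displace the dye from DNA and so lower well fluorescence.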 As to conditions: d(CAG) DNA oligo TO-PRO-1 dye displacement, at 3 µM, stronger effect = higher value. A general note: Counterscreens check selectivity or assay interference.
What is called inhibition is how much of the control response was suppressed. In the case of `COc1cccc2sc(NNC(=O)c3nc4ccccc4s3)nc12`, the inhibition was 42.1% (active).
Under `Cc1ccc(CNC(=O)C2CCN(S(=O)(=O)c3ccc4nc5c(c(C(=O)O)c4c3)CC(C)CC5)CC2)cc1` (stereo not drawn) stands 11.1% (active); under `O=C(NNc1c2ccccc2nc2ccccc12)c1cc2ccccc2cc1O`, 27.7% (active).
As for `CCCOc1ccc(Cn2c(O)cc(=O)[nH]c2=O)cc1`, the figure is 6.06% (active); as for `Cc1ccc(S(=O)(=O)N2[C@@H](c3cccc4ccccc34)C(C(=O)O)=C[C@H]2C(C)(C)C)cc1`, 15.6% (active); as for `NC(=O)c1c(Nc2nc3c(F)cccc3s2)sc2c1CCCC2`, 14.3% (active).
As for `Cc1cccc(OCC(=O)Nc2ccc(C(=O)O)cc2NC(=O)COc2cccc(C)c2)c1`, the figure is 11.1% (active).
For the compound `CC(=O)Nc1ccc(S(=O)(=O)Nc2nc(-c3ccc(C(C)(C)C)cc3)cs2)cc1`, the inhibition was 30.7% (active).
Under `Cc1ccc(S(=O)(=O)NCCC(c2ccccc2)c2ccccc2)cc1C(=O)O` stands 5.44% (active); under `CCn1c(SCC(=O)Nc2ccc(S(=O)(=O)Nc3onc(C)c3C)cc2)nnc1-c1ccccc1`, 6.29% (active); under `NC(c1csc(NC(=O)Nc2cccc(C(F)(F)F)c2)n1)C1CCCCC1` (stereo not drawn), 4.91% (active).
Under `C=CCn1c(=S)[nH]c2scc(-c3ccco3)c2c1=O` stands 15.4% (active); under `Cc1ccc(C(=O)/C=C/Nc2ccc(S(=O)(=O)Nc3onc(C)c3C)cc2)cc1`, 16.3% (active); under `COc1ccc(S(=O)(=O)NC(=O)C2(C)CCN2C(=O)c2ccccc2CCc2ccccc2)cc1` (stereo not drawn), 6.35% (active).
As for `Cc1ccc(C(=O)O)cc1-c1ccc(/C=C2\SC(=O)N(CC(=O)Nc3ccc4c(c3)OCO4)C2=O)o1`, the figure is 59.2% (active); as for `COc1cc2ccccc2cc1C(=O)Nc1ccc(S(=O)(=O)Nc2cc(C)on2)cc1`, 23.6% (active).
As to `CCc1nnc(NS(=O)(=O)c2ccc(NC(=O)c3cccc(OC(F)(F)C(F)F)c3)cc2)s1`, the inhibition was 22.8% (active).
Under `O=[N+]([O-])c1cc(Cl)cc(/C=N/NC(=S)Nc2cc(S(=O)(=O)N3CCOCC3)ccc2Cl)c1O` stands 84.8% (active); under `O=C(Nc1nc(-c2ccco2)c(-c2ccco2)s1)c1ccco1`, 16.6% (active); under `Cn1c2ccccc2c2cc(/C=C(\NC(=O)c3ccccc3)C(=O)NCC(=O)O)ccc21`, 12.6% (active).
Under `Cc1ccc(C(C)C)c(OCCSc2nc3ccccc3n2CC(=O)O)c1` stands 10.7% (active); under `Cc1cc(C)c2nc(-c3cccnc3)cc(C(=O)Nc3ccc(S(=O)(=O)Nc4onc(C)c4C)cc3)c2c1`, 58.6% (active).
For the compound `O=C(N[C@@H](Cc1c[nH]c2ccccc12)C(=O)O)OCC1c2ccccc2-c2ccccc21`, the inhibition was 23.8% (active).
Under `C=C1c2c(Cl)ccc(O)c2C(O)=C2C(=O)[C@]3(O)C(O)=C(C(N)=O)C(=O)[C@@H](N(C)C)[C@@H]3[C@@H](O)C12` (stereo partly drawn) stands 38% (active).
As for `Cc1ccc(-n2c(SCC(=O)Nc3ccc(S(=O)(=O)Nc4nccs4)cc3)nnc2-c2ccccn2)cc1`, the figure is 23.8% (active); as for `Cc1ccc2cc(/C=N/Nc3ccc(C(=O)O)cc3)c(Cl)nc2c1`, 12% (active).
As for `CC(C)(C)C1C/C(=C/c2ccco2)C(=O)/C(=C/c2ccco2)C1` (stereo not drawn), the figure is 17.1% (active).
Consider `O=C(Nc1ccccc1)Nc1nc2ccccc2s1`, for which the inhibition is 14.7% (active).
As for `NC(c1ccccc1)c1csc(NC(=O)Nc2cccc(C(F)(F)F)c2)n1` (stereo not drawn), the figure is 15.2% (active); as for `Cc1ccc2nc(N3C(=O)C(O)=C(C(=O)c4ccco4)C3c3cccc(O)c3)sc2c1` (stereo not drawn), 37.6% (active); as for `CCOc1cc(C(=O)Nc2ccc(S(=O)(=O)Nc3cnc4ccccc4n3)cc2)cc(OCC)c1OCC`, 26.9% (active).
Under `NS(=O)(=O)c1ccc(NC2=CC(c3ccc(F)cc3)N(c3ccc(S(N)(=O)=O)cc3)C2=O)cc1` (stereo not drawn) stands 15% (active); under `Cc1ccc(-n2c(SCC(=O)Nc3ccc(S(=O)(=O)Nc4nccs4)cc3)nnc2-c2cccnc2)cc1`, 24.7% (active).
Under `N#Cc1c(-c2ccccc2)cc(-c2ccccc2)nc1SCC(=O)O` stands 13% (active).
As for `Cc1ccc(CSc2nc(-c3ccccc3)c(C#N)c(=O)[nH]2)cc1`, the inhibition was 28.7% (active).
As for `O=C(Nc1nncs1)c1ccccc1NS(=O)(=O)c1cccs1`, the figure is 6.44% (active); as for `CCc1nnc(NS(=O)(=O)c2ccc(N=Cc3c(C)[nH]n(-c4ccc(C)cc4)c3=O)cc2)s1`, 32.2% (active).
Under `CCOC(=O)c1cc2cc(-c3c(C(=O)OCC)oc4cc(O)cc(O)c4c3=O)ccc2o1` stands 10.2% (active).
In the case of `Cc1cc(OC(C)C(=O)Nc2ccc(S(=O)(=O)Nc3onc(C)c3C)cc2)cc(C)c1Cl` (stereo not drawn), the inhibition is 26.6% (active).
Regarding `COc1cc(/C=C2/C(=O)NN(c3cccc(Cl)c3)C2=O)cc(Br)c1O`, the inhibition is 9.22% (active).
As for `O=C(CCc1ccccc1Cl)Nc1ccc(S(=O)(=O)Nc2nccs2)cc1`, the figure is 10.9% (active); as for `O=C(O)CC/C(=C\c1cc2c(cc1Br)OCO2)c1nc2ccccc2s1`, 13.3% (active).
Under `O=C1/C(=C/c2ccc(F)cc2)SC(=S)N1NS(=O)(=O)c1ccccc1` stands 11.9% (active); under `CCOC(=O)c1csc(NC(=O)Nc2cccc(OC)c2)n1`, 16.7% (active).
Under `COC(=O)c1sccc1NC(=O)CSc1ccccc1NS(=O)(=O)c1cc(Cl)ccc1Cl` stands 32.6% (active); under `O=C(O)c1ccccc1/C=N/Nc1ccc(S(=O)(=O)Nc2ccc(Cl)cc2)cc1[N+](=O)[O-]`, 27.1% (active).
For the compound `NS(=O)(=O)c1ccc(N=Nc2c(O)[nH]c3ccc(Br)cc23)cc1`, the inhibition was 9.96% (active).
On to `O=C(COC(=O)c1ccc(NS(=O)(=O)c2cccs2)cc1O)Nc1ccc(F)cc1`, for which the inhibition was 5.07% (active).
Under `COc1ccc(C(=O)/C=C/c2ccc(-c3ccccc3)cc2)cc1CSCC(=O)O` stands 50.7% (active); under `O=C(CCCN1C(=O)/C(=C\c2ccco2)SC1=S)Nc1cccc2ccccc12`, 13.7% (active); under `Cc1ccc(-n2c(SCC(=O)Nc3ccc(S(=O)(=O)Nc4nccs4)cc3)nnc2-c2ccncc2)cc1`, 35.9% (active).
As to `Cc1ccc(Nc2nc(CSc3nnnn3-c3ccccc3)cc(=O)[nH]2)cc1`, the inhibition is 16.6% (active).
In the case of `Cc1ccc(SC(CC(=O)c2ccc(C(C)(C)C)cc2)C(=O)O)cc1` (stereo not drawn), the inhibition is 12.6% (active).
As for `COc1ccc(C(=O)Nc2cccc(/C=C(/CCC(=O)O)c3nc4ccccc4s3)c2)cc1`, the figure is 33.5% (active); as for `Cc1cc(C)cc(OCC(=O)Nc2cc(NC(=O)COc3cc(C)cc(C)c3)cc(C(=O)O)c2)c1`, 39.1% (active).
As for `CCc1ccc(OC(C)C(=O)Nc2ccc(S(=O)(=O)Nc3cc(C)on3)cc2)cc1` (stereo not drawn), the figure is 5.12% (active).
Under `O=C(N/N=C/c1cc(Cl)cc([N+](=O)[O-])c1O)C(O)(c1ccccc1)c1ccccc1` stands 17.8% (active); under `C[C@H]([C@@H](O)[C@@H](O)[C@@H](C)C(C)(C)C)[C@H]1CC[C@H]2C3CC[C@H]4C[C@H](OS(=O)(=O)O)[C@@H](OS(=O)(=O)O)C[C@]4(C)[C@H]3CC[C@]12C` (stereo partly drawn), 61.2% (active).
In the case of `CCn1cc(C(=O)NCC2COc3ccccc3O2)c2cc(OC)c(OC)cc2c1=O` (stereo not drawn), the inhibition is 0.88% (inactive).
Under `O=C(O)c1[nH]c2ccccc2c1C(c1cccc(O)c1)c1c(C(=O)O)[nH]c2ccccc12` stands 12.6% (active); under `Cc1ccc(S(=O)(=O)Nc2nc3ccccc3s2)cc1[N+](=O)[O-]`, 6.62% (active).
As for `CO/N=C(\C(=O)N[C@@H]1C(=O)N2C(C(=O)O)=C(COC(C)=O)CS[C@H]12)c1csc(N)n1` (stereo in doubt), the inhibition is 17.5% (active).
Under `COc1ccc2[nH]c3c(C)c4cc[n+](C)cc4c(C)c3c2c1` stands 61.2% (active).
As for `O=C(Cc1ccccc1)Nc1ccc(C(=O)Nc2ccccc2C(=O)O)cc1`, the figure is 10.5% (active); as for `COc1ccc(Br)cc1/C=N/Nc1ccc(S(=O)(=O)Nc2ccccc2C(=O)O)cc1[N+](=O)[O-]`, 71.3% (active).
Under `CN(C)S(=O)(=O)c1cccc(-c2nn(-c3ccccc3)cc2/C=C2\SC(=S)N(CC(=O)O)C2=O)c1` stands 55.3% (active).
`O=C(Nc1ccc(S(=O)(=O)Nc2nccs2)cc1)c1cc(-c2ccncc2)nc2ccccc12`: the inhibition is 29.6% (active).
Under `Cc1cc(/C=N/Nc2ccc([N+](=O)[O-])cn2)c(C)n1-c1cccc(C(=O)O)c1` stands 10.4% (active); under `COc1ccc(-c2cc(=O)oc3cc(OCC(=O)N[C@@H](Cc4c[nH]c5ccccc45)C(=O)O)ccc23)cc1`, 26.4% (active).
Under `Cc1ccccc1OCC(=O)Nc1nnc(S(=O)(=O)N2CCCC2)s1` stands 10.8% (active).
Under `Cc1ccc(N=C2NC(=O)/C(=C/C=C/c3ccco3)S2)cc1C` stands 23.8% (active).
In the case of `O=C1Oc2ccccc2C(=O)/C1=C/c1ccccc1O`, the inhibition is 10.7% (active).
As for `N#Cc1c(-c2ccccc2)nc(SCc2ccc([N+](=O)[O-])cc2)[nH]c1=O`, the figure is 17.4% (active); as for `CCOC(=O)c1c(NC(=O)C2CC=CCC2C(=O)O)sc(C)c1CC` (stereo not drawn), 5.11% (active); as for `CCOc1cc(C)ccc1OCc1nnc(SCC(=O)Nc2cccc(C(=O)O)c2)n1-c1ccccc1`, 11.8% (active).
As for `O=C(O)c1cccc(NC(=O)c2cc(-c3cccc(Cl)c3)nc3ccccc23)c1`, the inhibition was 14.3% (active).
Under `COc1cc(C2CC(=O)N3CN(Cc4ccccc4)CSC3=C2C#N)ccc1OCc1ccccc1` (stereo not drawn) stands 12.4% (active).
As for `CC(=O)Nc1ccc(C(=O)Nc2nc(-c3cc(C)n(Cc4ccccc4)c3C)cs2)cc1`, the figure is 14.6% (active).
As for `Cc1cc2nc(-c3ccco3)c(Cc3cccc(F)c3)n2c(C)c1Br`, the figure is 11.8% (active); as for `Fc1cccc(Cc2c(-c3cccc(Cl)c3)nc3ccc(Br)cn23)c1`, 12.8% (active).
Turning to `CC1(C(=O)NS(=O)(=O)c2ccccc2)CCN1C(=O)Cc1ccc(-c2ccccc2)cc1` (stereo not drawn), the inhibition was 7.2% (active).
As for `COc1ccc(COC(=O)NC(C(=O)O)c2ccccc2)cc1` (stereo not drawn), the figure is 1.1% (inactive); as for `Cc1sc2nc(SCC(=O)c3ccc(O)c(O)c3)n(Cc3ccco3)c(=O)c2c1C`, 31.4% (active).
